Screening results as filed in PubChem BioAssay.
A549 viability: A549 cytotoxicity, counter-screen for Nrf2 inhibitors | A549 ARE-Fluc cells, CellTiter-Fluor viability, 18-24 h | Potency, µM (highest dose often 46 µM), usual class: inhibitors | 0.16% of 390,000 active | AID 504648
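Cytotoxicity counterscreen: CellTiter-Fluor fluorescence was measured in A549 ARE_Fluc cells after 18-24 h of compound exposure in a concentration series. The subsequent BugLite luminescent read reports ARE-luciferase activity.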
HepG2 tox-1: counter-screen for TGF-b inhibitors: cytotoxicity in HepG2 cells. HepG2 CAGA-GFP viability, ATP luminescence, 18 h. Potency, µM (titrated, usually from 46.1 µM), actives largely listed as cytotoxic. 0.76% of 410,000 active. AID 588856
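CellTiter-Glo luminescence gave cytotoxicity after 18 hours at 37 degrees C. The cells were HepG2 CAGA-GFP in 1% FBS DMEM, stimulated with 500 pg/mL TGF-beta after compound addition. %Activity was normalised to no-cell wells (complete cell-killing) and DMSO (no toxicity), and curves were fitted and classified.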
TGFb inhibitor: TGF-b pathway inhibition; AID 588855; 1.2% of 410,000 active; Potency, µM (titrated, usually from 46.1 µM), usual class: inhibitors; HepG2 CAGA-GFP TGF-b/SMAD3 reporter, GFP fluorescence, 18 h; TGF-beta stimulated, 500 pg/mL final; also: nearly all actives have a fitted effect of over 65% in size
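HEPG2 CAGA-GFP cells (1000/well, DMEM with 1% FBS) were pre-incubated 2 h at 37 degrees C, given compound by pin tool, then stimulated with TGF-beta at 500 pg/mL final for 18 h before per-cell GFP fluorescence imaging.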
Nrf2 inh: blocks Nrf2 signaling. 2.1% of 360,000 active. Potency, µM (titrated, usually from 46 µM), most hits filed as inhibitors. AID 504444. A549 ARE-Fluc reporter, luciferase luminescence, 18-24 h; also: nearly all actives have a fitted effect of over 60% in size
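Two sequential reads on A549 ARE_Fluc cells exposed to compound for 18-24 h: a CellTiter-Fluor fluorescence read for viability, then a luciferase luminescence read for Nrf2/ARE activity.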
Nrf2 activator: activators of Nrf2 (ARE) signaling; Potency, µM (doses to about 46.1 µM), most hits filed as activators; 0.31% of 410,000 active; AREc32 ARE-luciferase reporter (MCF7-derived line), luminescence, 24 h; also: nearly all actives have a fitted effect of over 65% in size
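Steps: seed AREc32_Fluc cells (1000/well, 5% FBS OPTI-MEM); incubate overnight at 37 deg C; add 23 nL compound; incubate 24 hr; add Steady-Glo; hold 30 min RT; read luminescence.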
TGFb confirm: TGF-b pathway inhibition, cherry-pick retest; shares compounds with TGFb inhibitor; HepG2 CAGA-GFP TGF-b reporter, GFP fluorescence, 18 h; cells stimulated with TGF-beta, 500 pg/mL; Potency, µM (doses to about 46.1 µM), actives largely listed as inhibitors; 63% of 1,600 active; AID 720534; also: nearly all actives have a fitted effect of over 65% in size
HepG2 tox-2: counter-screen for TGF-b inhibitors: cytotoxicity in HepG2 cells. shares compounds with TGFb inhibitor. HepG2 CAGA-GFP viability, ATP luminescence, 18 h; cells stimulated with TGF-beta, 500 pg/mL. Potency, µM (titrated, usually from 46.1 µM), hits mostly inhibitors. 27% of 1,600 active. AID 720535; also: nearly all actives have a fitted effect of over 70% in size
CCL64 TGFb inh: blocks TGF-b signaling in CCL64 reporter cells | shares compounds with TGFb inhibitor | CCL64 CAGA-GFP reporter, TGF-b stimulated, GFP fluorescence, 18 h | Potency, µM (titrated, usually from 46.1 µM), hits mostly inhibitors | 41% of 1,600 active | AID 720536; also: nearly all actives have a fitted effect of over 65% in size
TGFb COP inh: TGF-b inhibition validated with COP promoter. HepG2 COP-GFP TGF-b reporter, GFP fluorescence, 18 h; cells stimulated by added recombinant TGF-beta. shares compounds with TGFb inhibitor. Potency, µM (titrated, usually from 46.1 µM), hits mostly inhibitors. 3% of 1,600 active; also: nearly all actives have a fitted effect of over 70% in size
A number is an active result; n = inactive; u = inconclusive; x = no result shown; [ ] = dose if it differs, or a comment. Hits are enriched below; roughly 3.6% of the tested compounds scored in any of these assays. Calls follow the shape of the dose curve; as a rule, active = well fitted curve in the direction sought with a large enough effect; inconclusive = small, poorly fitted or top-dose-only effect, or another doubt; inactive = no such curve, though single readings can be large; an effect the other way counts as inactive or inconclusive.

SMILES	A549 viability	HepG2 tox-1	TGFb inhibitor	Nrf2 inh	Nrf2 activator	TGFb confirm	HepG2 tox-2	CCL64 TGFb inh	TGFb COP inh
CCOc1ccc(S(=O)(=O)N2CCN(C(=O)c3ccc(-n4cncn4)c([N+](=O)[O-])c3)CC2)cc1	n	n	n	n	n	x	x	x	x
CN(C)CCNC(=O)COc1ccc(Cl)cc1Cl	n	n	n	n	n	x	x	x	x
COc1ccc(-c2nc(NC(=O)C3CC(=O)N(c4ccc5c(c4)OCCO5)C3)sc2C)cc1 (centres undefined)	u	n	11.2µM	14.6µM	n	6.51µM	u	u	n
O=S(=O)(Nc1ccc2c(c1)OCCO2)c1ccc2oc3ccccc3c2c1	u	n	10µM	u	n	23.1µM	u	u	n
CC(=O)c1cccc(N=c2scc(-c3ccc(S(=O)(=O)N4CCOCC4)cc3)n2CCO)c1	n	n	u	15µM	n	n	n	u	n
CCOC(=O)C1CCN(C(c2cccnc2)c2c(NC(=O)c3ccco3)sc(C)c2C)CC1 (centres undefined)	n	n	7.94µM	14.6µM	n	20.6µM	u	u	n
COc1ccc(-c2nc3cnccn3c2Nc2ccc(C)cc2)cc1	n	n	u	n	n	x	x	x	x
O=C(NCC(c1ccco1)N1CCCCC1)c1ccc(COc2ccc(Cl)cc2)cc1 (centres undefined)	u	n	13µM	u	n	16µM	u	16µM	n
Oc1cccc(NC(=S)N=Nc2c(O)[nH]c3ccccc23)c1	n	n	u	n	n	x	x	x	x
O=C(Nc1cccc(C(F)(F)F)c1)C1Cc2c(-c3ccc(Cl)cc3)ccnc2O1 (centres undefined)	x	n	8.91µM	x	n	u	u	u	n
Cc1oc2cc(Br)c(O)c(Br)c2c1-c1ccccc1	n	n	10µM	n	n	u	n	u	n
CCc1ccccc1N(C(=O)c1snc(C(N)=O)c1N)C(C(=O)NCC1CCCO1)c1ccc(N(C)C)cc1 (centres undefined)	n	n	n	n	n	x	x	x	x
CC1(C)OC(=O)C2(Cc3ccc(Cl)cc3N3CCCC32)C(=O)O1 (centres undefined)	n	n	n	n	x	x	x	x	x
COc1ccc2c(c1)c(CC(=O)OCC(N)=O)c(C)n2C(=O)c1ccc(Cl)cc1	n	n	n	u	n	x	x	x	x
CCN(c1ccccc1)S(=O)(=O)c1cc(C(=O)Nc2cccc(Cl)c2)ccc1F	u	n	10µM	u	n	9.2µM	u	15µM	n
COC(=O)CC1C(=O)NCCN1C(=S)Nc1cccc(C)c1 (centres undefined)	n	n	n	n	n	x	x	x	x
Cc1c(C(=O)C(=O)N2c3ccc(F)cc3CCC2C)c2ccccc2n1C (centres undefined)	n	n	u	n	n	x	x	x	x
CN(CCCC1CCCC1)C(=O)c1cc(COc2ccc(F)cc2F)on1	n	n	10µM	n	n	20.6µM	u	25.9µM	n
COc1ccc2c(c1OC)C(=O)OC2Nc1nc(-c2ccc(-c3ccccc3)cc2)cs1 (centres undefined)	n	n	7.1µM	u	n	23µM	n	u	n
COC(=O)CCC(NC(=O)c1cc(C)oc1C)C(=O)OC (centres undefined)	n	n	n	n	n	x	x	x	x
CCOc1ccc(NS(=O)(=O)c2ccc(C(=O)NCC(C)(C)N3CCOCC3)cc2)cc1	n	n	n	n	n	x	x	x	x
CCOc1ccc(S(=O)(=O)Nc2ccccc2C(=O)NCC2CCCO2)cc1 (centres undefined)	n	n	n	n	n	x	x	x	x
O=C(CCN1CCC(c2ccccc2)C1)c1ccccc1 (centres undefined)	n	n	u	x	n	x	x	x	x
CCCCc1ccc(NC(=S)Nc2ccc(Nc3ccc(OC)cc3)cc2)cc1	n	n	8.91µM	n	n	23.1µM	u	u	n
Cc1ccc2nc(SCC(=O)Nc3cc(C(F)(F)F)ccc3N3CCOCC3)[nH]c2c1	u	n	10µM	u	n	1.84µM	n	0.731µM	n
SMILES	A549 viability	HepG2 tox-1	TGFb inhibitor	Nrf2 inh	Nrf2 activator	TGFb confirm	HepG2 tox-2	CCL64 TGFb inh	TGFb COP inh
COC(=O)N/N=C/c1cccc([N+](=O)[O-])c1	n	n	n	n	n	x	x	x	x
CCOC(=O)N1CCC(NC(=O)CN2C(=O)C(CC)Oc3ccc(C)cc32)CC1 (centres undefined)	n	n	n	n	n	x	x	x	x
Cn1cc([N+](=O)[O-])c(C(=O)Nc2sc3c(c2C#N)CCC3)n1	u	n	8.9µM	u	u	13µM	7.3µM	n	n
Cc1ccc(SCCN2CCC(NC(=O)OCc3ccccc3)CCC2=O)cc1 (centres undefined)	n	n	n	n	n	x	x	x	x
CC(=O)Nc1cccc(-c2cc(NC=O)c3ncc(-c4cccc(C(C)=O)c4)n3c2)c1	x	n	2.8µM	x	n	6.5µM	u	u	n
COCCNC(=O)C(=O)c1cc(C)n(-c2ccc([N+](=O)[O-])cc2)c1C	n	n	n	x	n	x	x	x	x
O=C(Cn1cncn1)N/N=C/c1ccc(Cl)cc1	n	n	n	n	n	x	x	x	x
CCn1c(CCCOc2ccc(Cl)cc2Cl)nnc1SCC(=O)Nc1cc(F)ccc1C	n	n	13µM	n	n	13µM	u	n	n
O=C(Nc1ccc(C(F)(F)F)cc1)N1CCN(c2ccnc3cc(Cl)ccc23)CC1	u	n	11µM	18µM	n	23µM	u	u	n
COC(=O)N/N=C\c1c(C)[nH]n(-c2ccccc2)c1=O	u	n	n	u	n	x	x	x	x
